Experimental data reported in PubChem BioAssay (NCATS).
Records with an inconclusive call do not appear. A call without a number means that no potency is given here. More than one record can exist for a structure, and the calls need not agree. The source made the active and inactive calls. Unless noted, the call rests on the fitted dose curve; in most records, active means well fitted curve in the direction sought with a large enough effect; inconclusive means small, poorly fitted or top-dose-only effect, or another doubt; inactive means no such curve, though single readings can be large; an effect the other way counts as inactive or inconclusive.

Key:
[1] = qHTS for Inhibitors of Plasmodium falciparum (DD2) proliferation (AID 504314); further: potency means the concentration at half of the fitted maximal effect;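 on activity, negative = inhibition: parasite DNA measured by SYBR Green fluorescence after red cell lysis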
Summary of the method: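 Erythrocytes infected with P. falciparum Dd2 (0.3% parasitemia, 2.5% hematocrit) exposed to compound 72 h at 37C, 5% CO2. Parasite DNA quantified by SYBR Green fluorescence after saponin/Triton lysis overnight; normalized to 0.29 uM artemisinin and DMSO.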

[2] = qHTS for Inhibitors of Plasmodium falciparum (GB4) proliferation (AID 504315); further: nearly all actives have a fitted effect of over 50% in size; further: potency means the concentration at half of the fitted maximal effect
Summary of the method: (§1)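 Erythrocytes infected with P. falciparum line (0.3% parasitemia, 2.5% hematocrit final) incubated with compounds 72 h at 37 °C, 5% CO2; SYBR Green lysis buffer added, fluorescence read next day. Normalized to 0.29 uM artemisinin and DMSO.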

[3] = qHTS for Inhibitors of Plasmodium falciparum (7G8) proliferation (AID 504316); further: nearly all actives have a fitted effect of over 65% in size; further: potency means the concentration at half of the fitted maximal effect
Summary of the method: as §1

[4] = qHTS for Inhibitors of Plasmodium falciparum (HB3) proliferation (AID 504318); further: nearly all actives have a fitted effect of over 60% in size; further: potency means the concentration at half of the fitted maximal effect
Summary of the method: as §1

[5] = target: Atrial natriuretic peptide receptor 1 (Homo sapiens) (UniProt P16066); experiment: Natriuretic polypeptide receptor (hNpr1) antagonism - Pilot CMLD screen (AID 1347052; calls by dose curve;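 further: HEK293 cells with hNpr1 stimulated by hNppA peptide at 0.1 nM; cGMP level read as GloSensor luciferase luminescence after agonist stimulation; series mostly up to about 9.2 µM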)
[6] = qHTS for Inhibitors of Plasmodium falciparum (CP250) proliferation (AID 504320); further: potency means the concentration at half of the fitted maximal effect
Summary of the method: as §1

Atrial natriuretic peptide receptor 1 (Homo sapiens), sequence (P16066 whole entry, looked up): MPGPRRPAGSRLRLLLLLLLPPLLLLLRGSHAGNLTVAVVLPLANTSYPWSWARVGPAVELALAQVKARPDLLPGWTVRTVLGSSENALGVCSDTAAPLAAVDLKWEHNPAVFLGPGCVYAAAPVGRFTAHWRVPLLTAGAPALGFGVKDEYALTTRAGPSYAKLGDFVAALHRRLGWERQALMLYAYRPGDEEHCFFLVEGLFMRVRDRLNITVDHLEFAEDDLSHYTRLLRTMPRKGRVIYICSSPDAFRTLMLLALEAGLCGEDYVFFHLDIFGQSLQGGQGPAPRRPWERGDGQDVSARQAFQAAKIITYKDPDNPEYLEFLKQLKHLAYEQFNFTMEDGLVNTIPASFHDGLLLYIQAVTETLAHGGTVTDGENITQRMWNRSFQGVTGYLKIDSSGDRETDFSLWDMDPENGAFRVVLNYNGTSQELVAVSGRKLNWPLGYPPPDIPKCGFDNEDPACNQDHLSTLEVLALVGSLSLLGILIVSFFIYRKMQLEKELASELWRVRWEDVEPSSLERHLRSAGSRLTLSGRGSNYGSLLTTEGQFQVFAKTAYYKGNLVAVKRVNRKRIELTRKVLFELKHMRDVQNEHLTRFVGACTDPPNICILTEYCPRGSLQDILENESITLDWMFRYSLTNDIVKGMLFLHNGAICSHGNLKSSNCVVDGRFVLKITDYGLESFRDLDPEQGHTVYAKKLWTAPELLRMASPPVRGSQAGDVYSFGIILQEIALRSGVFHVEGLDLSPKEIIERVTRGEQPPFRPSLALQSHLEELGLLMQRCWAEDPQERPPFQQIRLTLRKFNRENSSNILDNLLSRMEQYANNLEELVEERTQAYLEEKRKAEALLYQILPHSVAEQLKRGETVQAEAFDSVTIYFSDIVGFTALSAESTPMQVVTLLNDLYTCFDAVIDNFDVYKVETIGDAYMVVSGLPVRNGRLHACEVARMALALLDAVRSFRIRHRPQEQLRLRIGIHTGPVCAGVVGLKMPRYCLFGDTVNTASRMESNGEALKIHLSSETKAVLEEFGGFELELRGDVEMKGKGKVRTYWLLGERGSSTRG

Structure (SMILES)	Potency [1]	Potency [2]	Potency [3]	Potency [4]	Potency [5]	Potency [6]	activity, negative = inhibition [1]
C=C(C#CCCO)CCN1C=C(C(=O)OCC)C(c2ccccc2)NC1=O (stereo not drawn)	inactive	inactive	inactive	inactive	inactive		
COc1cccc2c1[C@H](C=Cc1ccccc1)[C@@H]([C@H](O)COC(C)=O)OC2	inactive	inactive	inactive	inactive	inactive		
O=C1CCCC=C1C(O)CCOCc1ccccc1 (stereo not drawn)	inactive	inactive	inactive	inactive	inactive		
COc1cccc2c1C1(CCCCC1)CC2NC(=O)C(F)(F)F (stereo not drawn)	inactive	inactive	inactive	inactive	inactive		
CCCCc1nc2c(c3c1C[C@H](C)OC3)CN(C(=O)c1cccnc1)CC2	inactive	inactive	inactive	inactive	inactive		
C=CC[C@@](C(C)=O)(C(=O)OC)[C@@H](NC(=O)OC(C)(C)C)c1ccccc1	inactive	inactive	inactive	inactive	inactive		
CC(=O)OC[C@H]1O[C@H](CC=NO[C@H](C)CN2CCCCc3nc(C)c(C)cc32)C=C[C@@H]1OC(C)=O	inactive	inactive	inactive	inactive	inactive		
C#CCCCON=C1C[C@@H](O)[C@H](O)[C@H]2[C@@H]3C(=O)N(C[C@@H]4CCCO4)C(=O)[C@@H]3CC[C@@H]12	inactive	inactive	inactive		inactive		
COC(=O)[C@H](Cc1ccccc1)NC(=O)O[C@@H]1C(=O)c2cc(Br)ccc2O[C@H]1c1ccc2c(c1)OCO2	inactive	inactive	inactive	inactive	inactive		
CC(CCN1CCCCc2nc(C)c(C)cc21)=NO[C@@H](C)CN1CCCCc2nc(C)c(C)cc21	inactive	inactive	inactive	inactive	inactive		
CC(C)[C@@H](OCc1ccccc1)[C@H](C)C=NO[C@H](C)c1cn([C@H](CO)Cc2ccccc2)nn1	inactive	inactive	inactive	inactive	inactive	inactive	
FC(F)(F)c1cc(NC(=S)NC(c2ccccc2)c2ccccc2)cc(C(F)(F)F)c1	1.34 µM (active) and inactive	1.51 µM (active) and inactive	536 nM (active) and inactive	757 nM (active) and inactive	inactive	1.2 µM (active) and inactive	
COc1ccc(-c2nc(-c3ccccc3)c(NC(C)(C)C)o2)cc1	1.69 µM (active) and inactive	1.69 µM (active) and inactive	1.51 µM (active) and inactive	2.13 µM (active) and inactive	inactive		
CCOC(=O)NN=C1C[C@@H](O)[C@@H](O)[C@@H]2[C@H]3C(=O)N(C[C@@H]4CCCO4)C(=O)[C@@H]3CC[C@H]12	inactive	inactive	inactive	inactive	inactive		
C[C@@H](ON=C1[C@H]2CCn3c(=O)n(-c4ccccc4)c(=O)n3[C@@H]2[C@H](O)[C@@H]2O[C@H]12)c1cn([C@@H]2COC[C@@H]2O)nn1	inactive	inactive	inactive	inactive	inactive	inactive	
COC[C@H]1O[C@]2(c3ccccc3)CO[C@@H]1[C@@H](C=Cc1ccccc1)C2	inactive	inactive	inactive	inactive	inactive		
CCN(CCNC(=O)[C@H]1C=C(OC)C(=O)C[C@@H]2c3ccccc3C[C@]12C)C(C)=O	inactive	inactive	inactive	inactive	inactive	inactive	
O=C1Nc2cccc(Br)c2[C@@]12O[C@H](COc1ccccc1)CC1=CCCC12 (stereo partly drawn)	inactive	inactive	inactive	inactive	inactive		
C=CCOC(=O)C(C(C)=O)[C@@H](NC(=O)OC)c1ccc(F)cc1 (stereo partly drawn)	inactive	inactive	inactive	inactive	inactive		
COc1cccc(CC(=O)N2CCc3nc(COc4ccccc4)c4c(c3C2)CO[C@@H](C)C4)c1	inactive	inactive	inactive	inactive	inactive		
CC(=O)OC[C@H]1O[C@H](c2cc(C)cc(C)c2)C=C[C@H]1OC(C)=O	inactive	inactive	inactive	inactive	inactive	inactive	
CCOC(=O)C(c1ccc(OC)c(OC)c1)C1c2ccccc2C=C(C)N1C(=O)OC (stereo not drawn)		inactive	inactive	inactive	inactive		-0.0023% [at 1.12 µM] (inactive)
C[C@@H]1CC[C@H]2C(=O)N3[C@@H](CC[C@@H](C)[C@@H]3c3ccc(-c4ccco4)cc3)C(=O)N2[C@@H]1c1ccc(-c2ccco2)cc1	inactive	inactive	inactive	inactive	inactive		
COCCN1C(=O)NC(c2ccccc2)C(C(=O)OC)=C1C (stereo not drawn)	inactive	inactive	inactive	inactive	inactive	inactive	

Structure (SMILES)	Potency [1]	Potency [2]	Potency [3]	Potency [4]	Potency [5]	Potency [6]	activity, negative = inhibition [1]
COC(=O)c1nnc(C(=O)NCc2ccccc2)c2[nH]c3ccccc3c12	inactive	inactive	inactive	inactive	inactive		
CC1(C)O[C@H]2O[C@H]([C@H](O)CON=C3[C@H]4CCn5c(=O)n(-c6ccccc6)c(=O)n5[C@@H]4[C@H](O)[C@@H]4O[C@H]34)[C@H](O)[C@@H]2O1	inactive	inactive	inactive	inactive	inactive		
COc1ccc(O[C@@H]2[C@H](O)CO[C@@H]2C=CC#Cc2ccccc2)cc1	inactive	inactive	inactive	inactive	inactive		
COC(=O)c1ccc(CN2C(=O)C3(CC(C)=C[C@@H](C)O3)c3c(Br)cccc32)cc1 (stereo partly drawn)	inactive	inactive	inactive	inactive	inactive	inactive	
CCN1C(=NCCCOC(C)C)N[C@H](c2ccccc2)[C@H](C(=O)OC)[C@H]1C	inactive	inactive	inactive	inactive	inactive		
O=C(c1ccccc1)[C@@H]1O[C@@H]1c1ccccc1	inactive	inactive	inactive	inactive	inactive		
COCCN1C(=NCCc2cccnc2)NC(c2ccccc2)C(C(=O)OC)=C1C (stereo not drawn)	inactive	inactive	inactive	inactive	inactive		
CC12C=C(C=Cc3ccc(Br)cc3)C(C)(C1)C(c1ccc(Br)cc1)CC2=O (stereo not drawn)	1.5 µM (active)	1.69 µM (active)	1.69 µM (active)	1.69 µM (active)	inactive		
C#CCCCON=C1C[C@@H](O)[C@H](O)[C@H]2[C@@H]3C(=O)N(C[C@@H]4CCCO4)C(=O)[C@@H]3CC[C@H]12	inactive	inactive	inactive	inactive	inactive		
CC(C)(C)c1nc(-c2ccccc2)oc1Nc1ccc2ccccc2c1	1.69 µM (active)	1.9 µM (active)	1.51 µM (active)	2.94 µM (active)	inactive		
COC(=O)c1nnc(SC)nc1C(=O)OC	inactive	inactive	inactive	inactive	inactive		
C=CCOC(=O)N[C@H](C(C(=O)OC)=C(C)NCc1ccccc1)c1ccc(Br)cc1	inactive	inactive	inactive	inactive	inactive	inactive	
CC1(OC(=O)C2CCCC2)C(=O)C=C2C=C(c3ccsc3)N(CC3CC3)C=C2C1=O (stereo not drawn)		inactive	inactive	inactive	inactive		-6.74% [at 1.12 µM] (inactive)
C=CCCCN1C=C(C(=O)OCC)C(c2ccccc2)NC1=O (stereo not drawn)	inactive	inactive	inactive	inactive	inactive		
CC(C)C(=O)N[C@H]1CCCN1C(=O)C=Cc1ccccc1	inactive	inactive	inactive	inactive	inactive		
O=C1[C@H]2[C@@H]3[C@@H](O)[C@H](O)CC(=NOCc4ccccc4)[C@H]3CC[C@H]2C(=O)N1C[C@@H]1CCCO1	inactive	inactive	inactive	inactive	inactive		
COc1ccc(-c2nc3c(c4c2C[C@H](c2ccccc2)OC4)CN(S(=O)(=O)c2ccc(Cl)c4nonc24)CC3)c(C)c1	inactive	inactive	inactive	inactive	inactive		
COC(=O)C1=C(C)N(CCC(C)O[Si](C)(C)C(C)(C)C)C(=O)N(C(C)=O)C1c1ccccc1 (stereo not drawn)	inactive	inactive	inactive	inactive	inactive		
O=P1(O)Oc2c(c(-c3ccccc3)cc3ccccc23)-c2c(-c3ccccc3)cc3ccccc3c2O1	inactive	inactive	inactive	inactive	inactive		
COC(=O)N1C2CC3(C)C=C(C)OC1(C)C3c1ccccc12 (stereo not drawn)	inactive	inactive	inactive	inactive	inactive		
COC(=O)N[C@@H](c1cccc(C)c1)[C@]1(C(=O)OC)CCCC1=O	inactive	inactive	inactive	inactive	inactive		
COCCN1C(=O)C2=C(C1=O)C1N(C)c3ccccc3[C@@]13C[C@@H](CO)N(C(C)=O)C3=N2 (stereo partly drawn)	inactive	inactive	inactive	inactive	inactive		
CCN1C(=NCCc2cccnc2)NC(c2ccccc2)C(C(=O)OC)=C1C (stereo not drawn)	inactive	inactive	inactive	inactive	inactive	inactive	
